# Test results reported in PubChem BioAssay (Tox21).
# Records with an inconclusive call do not appear. A call without a number means that no potency is given here. Active and inactive are the calls of the source. Calls follow the shape of the dose curve; as a rule, active = well fitted curve in the direction sought with a large enough effect in the repeat runs; inconclusive = weak or mixed curves; inactive = no such curve, though single readings can be large; an effect the other way counts as inactive or inconclusive.
# What was measured:
# [1] = molecular target: Voltage-gated inwardly rectifying potassium channel KCNH2 (Homo sapiens) (UniProt Q12809); experiment: Human Ether-a-go-go-Related Gene (hERG) channel small molecule antagonists: fluorescence cell-based qHTS assay (AID 1671200);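 also: hERG-expressing U2OS cells given a thallium stimulus after FluxOR II dye loading; series mostly up to about 77 µM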
# Sequence of Voltage-gated inwardly rectifying potassium channel KCNH2 (Homo sapiens) (Q12809 whole entry, looked up): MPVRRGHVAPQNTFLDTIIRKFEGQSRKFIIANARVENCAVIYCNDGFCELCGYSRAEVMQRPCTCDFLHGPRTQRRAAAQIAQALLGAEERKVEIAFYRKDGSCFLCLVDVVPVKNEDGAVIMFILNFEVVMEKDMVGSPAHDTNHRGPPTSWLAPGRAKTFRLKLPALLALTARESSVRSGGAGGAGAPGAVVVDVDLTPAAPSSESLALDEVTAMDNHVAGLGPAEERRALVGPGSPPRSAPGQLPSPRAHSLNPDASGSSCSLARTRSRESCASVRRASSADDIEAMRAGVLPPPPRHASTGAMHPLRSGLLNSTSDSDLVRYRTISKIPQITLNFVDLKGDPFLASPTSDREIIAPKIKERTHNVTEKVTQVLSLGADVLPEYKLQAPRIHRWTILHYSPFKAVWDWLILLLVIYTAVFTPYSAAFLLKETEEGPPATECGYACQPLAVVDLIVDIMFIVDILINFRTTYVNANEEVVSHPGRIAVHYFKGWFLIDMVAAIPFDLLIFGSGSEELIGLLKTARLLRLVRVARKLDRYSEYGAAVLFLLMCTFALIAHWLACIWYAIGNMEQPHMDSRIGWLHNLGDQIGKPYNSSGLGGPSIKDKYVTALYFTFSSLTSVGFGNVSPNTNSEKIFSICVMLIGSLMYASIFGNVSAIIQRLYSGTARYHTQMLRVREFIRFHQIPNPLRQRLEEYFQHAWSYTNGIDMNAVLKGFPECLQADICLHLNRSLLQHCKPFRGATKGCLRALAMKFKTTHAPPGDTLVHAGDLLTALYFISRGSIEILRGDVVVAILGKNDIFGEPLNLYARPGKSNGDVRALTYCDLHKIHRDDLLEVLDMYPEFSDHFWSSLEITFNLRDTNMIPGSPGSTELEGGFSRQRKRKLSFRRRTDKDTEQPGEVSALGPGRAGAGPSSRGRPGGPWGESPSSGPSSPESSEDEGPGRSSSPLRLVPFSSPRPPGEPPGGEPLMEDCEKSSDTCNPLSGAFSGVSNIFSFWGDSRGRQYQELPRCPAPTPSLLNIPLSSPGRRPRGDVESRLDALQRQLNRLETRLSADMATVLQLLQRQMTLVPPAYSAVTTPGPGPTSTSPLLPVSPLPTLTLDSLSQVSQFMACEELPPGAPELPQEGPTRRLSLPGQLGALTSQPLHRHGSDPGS
# Summary of the method: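 In this thallium-flux screen, overnight-cultured U2OS cells bearing the channel are dye-loaded in darkness for an hour, rested 10 min at room temperature, and then monitored kinetically at 480/540 nm for two minutes post-stimulus.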
# [2] = molecular target: Cytochrome P450 3A4 (Homo sapiens) (UniProt P08684); experiment: Cytochrome P450 Family 3 Subfamily A Member 4 (CYP3A4) small molecule antagonists: luciferase reporter qHTS assay (AID 1671201); also: series mostly up to about 120 µM
# Sequence of Cytochrome P450 3A4 (Homo sapiens) (P08684 whole entry, looked up): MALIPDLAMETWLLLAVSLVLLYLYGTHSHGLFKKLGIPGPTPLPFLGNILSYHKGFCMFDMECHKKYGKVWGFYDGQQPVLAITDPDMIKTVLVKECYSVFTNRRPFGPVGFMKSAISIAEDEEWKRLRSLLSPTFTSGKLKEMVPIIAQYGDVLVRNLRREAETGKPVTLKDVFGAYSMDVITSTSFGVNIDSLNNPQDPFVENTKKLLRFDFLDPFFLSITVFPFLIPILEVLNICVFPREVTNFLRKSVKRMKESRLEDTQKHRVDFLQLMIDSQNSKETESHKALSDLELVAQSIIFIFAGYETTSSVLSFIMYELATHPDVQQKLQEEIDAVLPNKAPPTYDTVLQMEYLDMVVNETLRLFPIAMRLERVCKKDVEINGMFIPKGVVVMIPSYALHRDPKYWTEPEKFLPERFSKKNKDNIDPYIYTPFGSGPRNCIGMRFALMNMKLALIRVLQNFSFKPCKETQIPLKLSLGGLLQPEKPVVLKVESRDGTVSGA
# Summary of the method: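 CYP3A4 activity was followed with a P450-Glo proluciferin substrate. Test compounds in DMSO were preincubated 10 min; NADPH regeneration then ran 1 h, and light output was read 20 min after detection reagent.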
# Also: nearly all actives have a fitted effect of over 50% in size.
SMILES,outcome [1],Potency [2]
CC(=O)NS(=O)(=O)c1ccc(N)cc1,inactive,inactive
C[C@]12C=CC(=O)C=C1CC[C@@H]1[C@@H]2[C@@H](O)C[C@@]2(C)[C@H]1CC[C@]2(O)C(=O)CO,inactive,
O=C(O)c1cccc([N+](=O)[O-])c1,inactive,inactive
O=C(O)C(=O)O,inactive,inactive
O=S(=O)(O)c1ccc2cc(O)ccc2c1,inactive,
